Test results taken from PubChem BioAssay (NCI).
The panel holds about 83,000 compounds, 20% with a hit somewhere; the sample as a whole holds those more often.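 Testing used 96-well plates and a 48-hour single-concentration exposure. Example: -40 means 40% of the starting cells died.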 Values without a mark were called inactive. Calls of active or inactive are those of the source. The calls were made as follows: active = growth percent below 10; inactive = the rest.

What was measured:
Test in all cases: NCI-60 one-dose screen, 48 h (100 = growth as untreated, 0 = no growth, -100 = all killed)
Settings in all cases: 10 µM unless noted
RPMI-8226 leukemia = system: RPMI-8226 leukemia
OVCAR-8 ovarian = system: OVCAR-8 ovarian
OVCAR-5 ovarian = system: OVCAR-5 ovarian
OVCAR-4 ovarian = system: OVCAR-4 ovarian
SK-OV-3 ovarian = system: SK-OV-3 ovarian
IGROV1 ovarian = system: IGROV1 ovarian
OVCAR-3 ovarian = system: OVCAR-3 ovarian
HS 578T breast = system: HS 578T breast
NCI/ADR-RES ovarian = system: NCI/ADR-RES ovarian
T-47D breast = system: T-47D breast
MDA-MB-435 melanoma = system: MDA-MB-435 melanoma
SW-620 colon = system: SW-620 colon
MCF7 breast = system: MCF7 breast
HCT-116 colon = system: HCT-116 colon
HCC-2998 colon = system: HCC-2998 colon
KM12 colon = system: KM12 colon
BT-549 breast = system: BT-549 breast

Row | Compound | growth (RPMI-8226 leukemia) | growth (OVCAR-8 ovarian) | growth (OVCAR-5 ovarian) | growth (OVCAR-4 ovarian) | growth (SK-OV-3 ovarian) | growth (IGROV1 ovarian) | growth (OVCAR-3 ovarian) | growth (HS 578T breast) | growth (NCI/ADR-RES ovarian) | growth (T-47D breast) | growth (MDA-MB-435 melanoma) | growth (SW-620 colon) | growth (MCF7 breast) | growth (HCT-116 colon) | growth (HCC-2998 colon) | growth (KM12 colon) | growth (BT-549 breast)
1 | COc1cccc(-c2nc3sccn3c2-c2ccnc(NCCNS(=O)(=O)c3cccc(F)c3)c2)c1 | -25.3% (active) | 12.7% | 71.4% | 21.5% | 45.9% | 31.6% | 36.7% | 27.9% | 12.6% | -2.17% (active) | 43.8% | 51.9% | 37.7% | 24.5% | 52% | 27.3% | –
2 | COc1ccc(C(=O)Nn2c(NCC(=O)N3c4ccccc4Sc4ccccc43)nnc2-c2ccc(O)cc2)cc1 | 105% | 101% | 89.3% | 120% | 105% | 110% | 121% | 106% | 97.8% | 106% | 102% | 104% | 111% | 101% | – | 109% | 96.5%
3 | O=c1oc2ccccc2c(Cl)c1Cl | 40.6% | 61% | 88.1% | 91.7% | 94.7% | 47.5% | 103% | 85% | 86.4% | 43.1% | 52% | 48.9% | 34% | 32.5% | 93.1% | 83.6% | –
4 | CC(C)(C)OC(=O)Nc1ccc2c(c1)C(NC(=O)Nc1cccc(C#N)c1)CC(C)(C)O2 (stereo unspecified) | 22.3% | 45.6% | 87.6% | 38.6% | 58% | 46% | 48% | 85.5% | 48% | 34.2% | 39.4% | 48.7% | 32.1% | 30.7% | – | 49.5% | 29%
5 | N=C1CCC(=N)c2c1c(O)c1ccccc1c2O | 80.2% | 109% | 124% | 95.2% | 84.7% | 80.1% | 73.1% | 82.8% | 119% | 89.5% | 114% | 101% | 138% | 101% | – | 96.8% | 97.1%
6 | COCCN(C(=O)c1ccc(F)cc1F)c1c(N)n(Cc2ccccc2)c(=O)[nH]c1=O | 112% | 112% | 92.2% | 98.9% | 111% | 2.97% (active) | 115% | 107% | 110% | 103% | 105% | 108% | 108% | 102% | 106% | 105% | 135%
7 | COc1ccc(-c2[nH]c(=S)n(C(CC3(C)NCC(=O)N3n3c(-c4ccccc4)cc(C)nc3=S)c3ccc(OC)cc3)c(=O)c2Br)cc1 (stereo unspecified) | -7.13% (active) | 71.2% | 83.4% | 54.9% | 62.4% | 50.6% | 67.5% | 40.7% | 80.3% | 22.8% | 57.4% | 37.2% | 16.5% | 21.8% | 61.2% | 37% | –
8 | Cc1ccc(C(=NN=C(N)N)c2ccc(C)cc2)cc1 | 1.96% (active) | 6.75% (active) | 30.8% | 31.2% | -10.8% (active) | 5.38% (active) | -34.8% (active) | 32.4% | 6.63% (active) | 20.3% | -39% (active) | 28.4% | 2.04% (active) | 2.81% (active) | – | 1.93% (active) | -24.8% (active)
9 | CCC1(C2CCCC2)NC(=O)NC1=O (stereo unspecified) | 91.3% | 109% | 80.5% | 113% | 112% | 97.5% | 111% | 98.9% | 109% | 93.4% | 102% | 104% | 83.9% | 99.3% | – | 116% | 95.3%
10 | O=C(Nc1ccc(-n2cc(-c3ccncc3)c(-c3ccc(Cl)c(O)c3)n2)cc1)N1CCOCC1 | 106% | 105% | 101% | 104% | 96.4% | 97.3% | 109% | 105% | 106% | 83.9% | 104% | 113% | 101% | 94.8% | 109% | 100% | 100%
11 | CCc1c2c(nc3ccc(OC(=O)OCc4ccc(B5OC(C)(C)C(C)(C)O5)cc4)cc13)-c1cc3c(c(=O)n1C2)COC(=O)[C@]3(O)CC | 8.86% (active) | 0.492% (active) | -16% (active) | 11.1% | 3.1% (active) | 6.81% (active) | -17.5% (active) | 20.7% | -0.875% (active) | 7.4% (active) | -28.3% (active) | 5.3% (active) | 2.63% (active) | – | 2.03% (active) | 0.859% (active) | 13.2%
12 | Cc1nc2ccccc2c(/C=C/c2ccc(Cl)cc2)c1C(=O)/C=C/c1ccc(F)cc1 | -25.1% (active) | 12.8% | -19.7% (active) | 25.8% | 61.9% | -5.53% (active) | -19.2% (active) | 8.46% (active) | -0.868% (active) | 17.7% | -21.3% (active) | -19.6% (active) | 17.6% | – | -67.3% (active) | 21.2% | 13.9%
13 | Cc1nn(-c2ccccc2)c(Cl)c1/C=C(/NC(=O)c1ccccc1)c1nc2ccccc2[nH]1 | 91.6% | 102% | 101% | 106% | 95.4% | 96.8% | 120% | 115% | 101% | 86.7% | 91.5% | 105% | 93.1% | – | 131% | 107% | 93.5%
14 | CS(=O)(=O)c1ccc(Nc2nc(N[C@H]3CCCC[C@H]3N)nc3cc[nH]c(=O)c23)cc1 | 62.9% | 13.6% | -6.49% (active) | -3.9% (active) | 32.8% | 1.3% (active) | -45.2% (active) | 22.2% | 102% | -3.45% (active) | -4.07% (active) | 6.42% (active) | 5.47% (active) | -2.19% (active) | -13.1% (active) | 0.908% (active) | –
15 | COCCc1ccc(OCC(O)CNC(C)C)cc1 (stereo unspecified) | 98.1% | 101% | 110% | 98.8% | 106% | 104% | 118% | 101% | 105% | 102% | 97.4% | 105% | 101% | – | 102% | 105% | 94.2%
16 | CN(C)CCNc1nc2ccccc2c2c1c1c(n2Cc2ccccc2)-c2ccccc2C1=O | -72.7% (active) | -53% (active) | -74.7% (active) | -93.6% (active) | -92.5% (active) | -72.9% (active) | -79.2% (active) | -90.4% (active) | -72.6% (active) | -41.2% (active) | -65.1% (active) | -92.8% (active) | -93.2% (active) | -78.2% (active) | -91.3% (active) | -74.6% (active) | –
17 | CC(C)(C)c1ccc(/C=C/C(=O)Nc2ccc(O)cc2)cc1 | 59.8% | 45.7% | 89.8% | 73.8% | 96.8% | 62.2% | 60.4% | 80.4% | 59.9% | 64.4% | 50.9% | 71% | 60.9% | 68.1% | 97% | 36.5% | –
18 | Cc1ccc(/C=C/c2c(C(=O)/C=C/c3ccc(C(F)(F)F)cc3)c(C)nc3ccccc23)cc1 | -26.8% (active) | 4.18% (active) | -39.6% (active) | -74.1% (active) | -47.5% (active) | -80.1% (active) | -86.3% (active) | -13.2% (active) | -0.26% (active) | -13.1% (active) | -87.9% (active) | -43.2% (active) | -14.4% (active) | -56.8% (active) | -74.3% (active) | -70% (active) | -30.6% (active)
